Sampled rows, rich in hits. Any-hit rate of the full collection: about 1.6%.
KCNQ2 enhance = enhances the rat KCNQ2 potassium channel. O88943. CHO-K1 KCNQ2, FluxOR thallium flux fluorescence; hits give high values. B-score at 10 µM. 0.54% of 310,000 active;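 active = fluorescence ratio B-score at least 3 SD of library B-scores, with initial fluorescence B-score within 3 of them, cut at about 5.3 in these data; same plate scores as AID 2156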;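 note: B-score of peak minus minimum over baseline fluorescence ratio after K+ and Tl+ stimulus; positive B-score means potentiation of KCNQ2 with more thallium influx and brighter signal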
KCNQ2 inh = KCNQ2 (rat) channel inhibition. CHO-K1 KCNQ2, FluxOR thallium flux, 20 min; hits give low values. AID 2156. O88943. B-score at 10 µM. 1.1% of 310,000 active;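 active = fluorescence ratio B-score at most minus 3 library SDs, with starting brightness B-score within 2 library SDs, cut at about -5.5 in these data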
Kir21 confirm = confirmation of mouse Kir2.1 potassium channel inhibitors. Tl flux remaining, % of negative control (hits give low values), % at 10 µM. shares compounds with KCNQ2 enhance. Kir2.1-expressing cells, FluxOR thallium flux fluorescence; hits give low values. 41% of 2,300 active;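 active = Primary-screen hit whose thallium flux fell at least 3 control SD below untreated wells in both duplicates, with normal baseline fluorescence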
HEK293 ctr = alters thallium flux in parental HEK293 cells, Kir2.1 counter-screen; FluxOR thallium flux fluorescence; 0% = unstimulated blank wells; shares compounds with KCNQ2 enhance; FluxOR signal as % of negative control (100 = no effect), % at 10 µM; 19% of 2,300 active;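 active = dye signal at least 3 control SD above or below untreated wells in both duplicates, raw fluorescence within 3, either direction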;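 note: percent is based on the flux ratio of peak minus minimum fluorescence over baseline F0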
CHO-K1 Tl ctr = alters thallium flux in parental CHO-K1 cells, KCNQ2 counter-screen | shares compounds with KCNQ2 enhance | FluxOR thallium flux fluorescence; zero = vehicle mean+3SD, 100% = vehicle-minus-blank window | activity increase over 3SD of controls, % at 10 µM | 43% of 1,200 active | AID 2282;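 active = signal rise of at least 3 SD above the untreated control mean, in both duplicate wells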;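 note: counter screen of KCNQ2 potentiator hits so any rise reflects channel-independent effects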
KCNQ1 pot spec = tests whether KCNQ2 potentiators also act on human KCNQ1 | shares compounds with KCNQ2 enhance | CHO KCNQ1 stable, FluxOR thallium flux fluorescence; beyond 3SD, as % of vehicle-control signal | activation over 3SD threshold, % at 10 µM | 28% of 1,200 active;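 active = fluorescence ratio rise of at least 3 SD of vehicle wells above their mean, in both replicate wells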
Target sequence (P51787 whole entry, looked up): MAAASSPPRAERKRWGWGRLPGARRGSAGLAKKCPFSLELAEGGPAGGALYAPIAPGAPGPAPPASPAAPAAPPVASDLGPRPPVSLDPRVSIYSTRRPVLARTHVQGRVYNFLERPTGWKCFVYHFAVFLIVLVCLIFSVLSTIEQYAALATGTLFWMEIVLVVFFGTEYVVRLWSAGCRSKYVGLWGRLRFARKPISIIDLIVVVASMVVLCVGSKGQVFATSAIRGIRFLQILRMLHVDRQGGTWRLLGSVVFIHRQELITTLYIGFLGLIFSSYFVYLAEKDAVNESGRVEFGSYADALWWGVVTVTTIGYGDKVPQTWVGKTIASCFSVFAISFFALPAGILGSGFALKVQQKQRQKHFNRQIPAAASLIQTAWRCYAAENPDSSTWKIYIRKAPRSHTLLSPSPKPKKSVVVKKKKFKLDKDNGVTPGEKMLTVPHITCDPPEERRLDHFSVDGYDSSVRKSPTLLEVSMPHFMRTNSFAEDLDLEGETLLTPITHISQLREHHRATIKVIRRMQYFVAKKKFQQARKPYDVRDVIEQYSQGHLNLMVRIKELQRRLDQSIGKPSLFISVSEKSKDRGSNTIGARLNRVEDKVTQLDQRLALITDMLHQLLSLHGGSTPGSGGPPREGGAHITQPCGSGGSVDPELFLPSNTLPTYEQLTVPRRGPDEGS
KCNQ2 pot conf = rat KCNQ2 channel potentiator confirmation | shares compounds with KCNQ2 enhance | CHO-KCNQ2 cells, FluxOR thallium flux fluorescence | potentiation, less the hit threshold, % at 10 µM | 68% of 1,200 active | AID 2287;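 active = fluorescence ratio rising 3 SD or more over the vehicle control mean in both replicates, plus primary screen hit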;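 note: peak minus minimum thallium fluorescence divided by baseline after K/Tl stimulus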
Kir2-1 sel = mouse Kir2.1 off-target activity of KCNQ2 potentiators | AID 2345 | HEK293 Kir2.1, FluxOR thallium flux fluorescence | 2% of 1,200 active | activity over 3SD threshold, % at 10 µM | shares compounds with KCNQ2 enhance;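 active = fluorescence ratio rise of at least 3 SD above the vehicle-control mean, seen in both replicates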
KCNQ2 W236L MoA = KCNQ2 potentiators acting on retigabine-insensitive rat KCNQ2 W236L mutant; shares compounds with KCNQ2 enhance; CHO KCNQ2-W236L, automated patch clamp current; current increase over 3SD of negative controls (%), hits give high values, % at 25 µM; 10% of 940 active; AID 2558;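 active = current increase at least 3 SD of the untreated controls above them in both duplicate recordings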
Of the large screens only hits and unclear results are named; the others gave an inactive call (follow-up assays come after a bar, where shown).

COc1ccc(N2CCN(C(=O)CCC(=O)N3CCOc4ccc(C)cc43)CC2)cc1	none (no result: KCNQ2 enhance)
Cc1c(C(=O)N2CCCC2)oc2ccc(Br)cc12	none (no result: KCNQ2 enhance)
O=C(NCc1ccc2c(c1)OCO2)NC1CCCCC1	KCNQ2 enhance 5.67 | Kir21 confirm inactive | HEK293 ctr inactive | CHO-K1 Tl ctr 38.3 | KCNQ1 pot spec inactive | KCNQ2 pot conf inactive | Kir2-1 sel inactive
O=C(NCc1ccncc1)C(=O)Nc1ccc2c(c1)OCO2	none
COCC1CCCN(C(=O)c2cc(COc3ccc4ncccc4c3)on2)C1 (centres undefined)	none
C#CCNC(=O)C1=C[C@@H](C2CC2)C[C@@H](OCc2ccc(CO)cc2)O1	none | Kir21 confirm 51% | HEK293 ctr inactive
O=C(/C=C/c1ccccc1)NC(NC(=S)Nc1ccc(Cl)cc1)C(Cl)(Cl)Cl (centres undefined)	none (no result: KCNQ2 enhance)
O=C(OCc1ccccn1)c1ccc(COc2ccc3ccccc3c2)o1	KCNQ2 enhance 5.4 | Kir21 confirm inactive | HEK293 ctr inactive | CHO-K1 Tl ctr inactive | KCNQ1 pot spec inactive | KCNQ2 pot conf inactive | Kir2-1 sel inactive
Oc1c(Br)cc(Br)cc1/C=N/Nc1ccc(Cl)nn1	KCNQ2 enhance 11 | Kir21 confirm inactive | HEK293 ctr inactive | CHO-K1 Tl ctr inactive | KCNQ1 pot spec inactive | KCNQ2 pot conf 13 | Kir2-1 sel inactive | KCNQ2 W236L MoA inactive
CC(=O)c1cccc(NC(=O)c2cc(-c3ccco3)nc3ccccc23)c1	none (no result: KCNQ2 enhance)
O=[N+]([O-])c1cccc(S(=O)(=O)Nc2nc3ccccc3nc2Nc2cccc(S(=O)(=O)N3CCCCC3)c2)c1	KCNQ2 enhance 8.2 | Kir21 confirm inactive | HEK293 ctr inactive | CHO-K1 Tl ctr inactive | KCNQ1 pot spec 17 | KCNQ2 pot conf inactive | Kir2-1 sel inactive
COc1ccc(OC)c(CCNC(=O)c2ccc3c(c2)N(Cc2ccc(F)cc2)CCS3)c1	none (no result: KCNQ2 enhance)
O=c1c(=O)n2c(nn1Cc1ccc(F)cc1)sc1ccccc12	none
CCN(c1ccccc1)S(=O)(=O)c1ccc2ccccc2c1	none (no result: KCNQ2 enhance)
O=[N+]([O-])c1ccc(Nc2ccc(Cl)cc2)nc1	KCNQ2 enhance 14 | Kir21 confirm inactive | HEK293 ctr inactive | CHO-K1 Tl ctr inactive | KCNQ1 pot spec inactive | KCNQ2 pot conf 18 | Kir2-1 sel inactive | KCNQ2 W236L MoA inactive
Cc1nn(S(=O)(=O)N2CCCCC2)c(C)c1Br	none (no result: KCNQ2 enhance)
Cc1ccc(C(C)C)c(OCCNCc2ccccc2)c1	none | Kir21 confirm 16.5% | HEK293 ctr inactive
O=C(NCc1ccccc1Cl)C(=O)NCC1OCCCN1S(=O)(=O)c1cccs1 (centres undefined)	none (no result: KCNQ2 enhance)
CC1=NN(C(=O)c2ccccc2C)C(O)(c2ccc(Cl)cc2)C1 (centres undefined)	KCNQ2 enhance 11.1 | Kir21 confirm inactive | HEK293 ctr inactive | CHO-K1 Tl ctr 21.8 | KCNQ1 pot spec inactive | KCNQ2 pot conf inactive | Kir2-1 sel inactive
O=C(O)CCC(=O)NNc1nc(-c2ccccc2)c2cc(Cl)ccc2n1	none (no result: KCNQ2 enhance)
O=C(CN1CCCC(O)C1)N1c2ccccc2Sc2ccc(C(F)(F)F)cc21 (centres undefined)	none (no result: KCNQ2 enhance)
O=C(O)c1ccccc1NC(=S)NC(=O)c1sc2ccccc2c1Cl	none
CCn1c(CSCc2ccc(C)cc2)nnc1SCC(=O)NCc1ccccc1	none (no result: KCNQ2 enhance) | Kir21 confirm inactive | HEK293 ctr inactive
CC(=O)c1cc(-c2ccccc2)n(CC(=O)N2CCN(C3CCCC3)CC2)c1C	none (no result: KCNQ2 enhance)
Cc1onc(-c2ccccc2)c1CNS(=O)(=O)c1ccc(F)cc1F	none (no result: KCNQ2 enhance)
Cc1ccc(-c2cc(-c3ccccc3)[nH]c(=S)c2C#N)cc1	none
O=C(Cc1ccc(F)cc1)Nc1ccccc1N1CCCC1	KCNQ2 enhance 10.8 | Kir21 confirm 59.0% | HEK293 ctr inactive | CHO-K1 Tl ctr 2.5 | KCNQ1 pot spec inactive | KCNQ2 pot conf 48.4 | Kir2-1 sel inactive | KCNQ2 W236L MoA inactive
CSc1ccc(OC2CCN(Cc3ccccc3)CC2)cc1	none (no result: KCNQ2 enhance)
Cc1cccc(NC(=O)Nc2cccc(C)n2)n1	none
Cc1c(C(=O)NCCCN2CCCC2=O)oc2c(Cl)cccc12	none
CCOC(=O)c1c(NC(=O)C(NCCN(C)C)c2ccccc2)sc2c1CCCC2 (centres undefined)	none (no result: KCNQ2 enhance) | Kir21 confirm 42% | HEK293 ctr inactive
COc1ccc(Cl)cc1NS(=O)(=O)c1ccc(OC)c(OC)c1	none (no result: KCNQ2 enhance) | Kir21 confirm 51% | HEK293 ctr 140%
COc1cccc(CNc2ccc3[nH]c(=O)[nH]c3c2)c1OCc1ccccc1	KCNQ2 enhance 7.9 | CHO-K1 Tl ctr 32 | KCNQ1 pot spec inactive | KCNQ2 pot conf inactive | Kir2-1 sel inactive
Oc1c(Cl)cc(CN2CCCCC2)c2cccnc12	none (no result: KCNQ2 enhance)
COc1ccc(CN(Cc2ccccn2)C(=O)CN2C(=O)COc3ccccc32)cc1	none
CC(C)(C)OC(=O)NCCc1nnc(SCc2ccc(Cl)cc2Cl)o1	KCNQ2 inh -5.9 | Kir21 confirm 34% | HEK293 ctr inactive
CCCC(=O)NCCCc1nc2ccccc2n1C	none
CCN(CC)S(=O)(=O)c1ccc(C(=O)NC(=S)N(CCO)Cc2ccccc2)cc1	none
CCCn1c(=S)[nH]c2ccccc2c1=O	none
CCOc1ccc(NC(=O)CS(=O)(=O)c2cn(CC)c3ccccc23)cc1	none
CN(CC(=O)NCCc1ccc(F)cc1)Cc1cccc(Cl)c1	none (no result: KCNQ2 enhance) | Kir21 confirm 45% | HEK293 ctr inactive
Cc1ccc(CNC(=O)NCc2ccccc2)cc1	none
COc1ccccc1N1CCN(C(=O)CSc2ncnc3scc(-c4ccccc4)c23)CC1	none (no result: KCNQ2 enhance)
Cc1cc(Cl)ccc1OCC(=O)NC(=S)Nc1ccccc1N1CCOCC1	none (no result: KCNQ2 enhance)
CCC(C(=O)OCC(=O)NC(=O)c1ccccc1OC)c1ccccc1 (centres undefined)	none (no result: KCNQ2 enhance) | Kir21 confirm 69.5% | HEK293 ctr inactive
COc1ccc(/C(C#N)=C/c2c(-c3ccc(Cl)cc3)nc3c(C)cccn23)cc1	none (no result: KCNQ2 enhance)
CC(=O)N1CCN(c2cc(N3CCCC3)c(F)cc2[N+](=O)[O-])CC1	none (no result: KCNQ2 enhance)
Cc1ccc(-n2c3c(cc(C(=O)NCCCN4CCOCC4)c2=O)C(=O)CC(C)(C)C3)cc1	none
C/C(=N\Nc1cccc(Cl)c1)c1ccncc1	none
OC1(c2ccc(Cl)cc2)CCN(Cc2c[nH]c3ccccc23)CC1	none | Kir21 confirm 34% | HEK293 ctr inactive

Screens: PubChem, Johns Hopkins Ion Channel Center
